In PubChem BioAssay AID1159580 (chemical genetic matrix, 2015):
Values joined by “and” are separate entries in the source; they are usually repeats but may differ in a detail not shown here. Identical values can stand only once. Hit rate of the full screen: of about 5,500 compounds, about 2,000 (36%) were called active. Inconclusive results (about 18%) are left out. Cut-off read from the data, not from the text of the source: active = normalized growth mostly below about 0.91 (no sharp cut-off); inconclusive = no clear call, values can overlap the other calls; inactive = mostly above about 0.92. The list shows a part of the results.

Assay: chemical genetic growth profiling, strain panel (AID 1159580);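 note: tested at 20 µM; growth read once vehicle control cultures reached saturation at 30 °C; 1 = growth at the plate median or of vehicle wells; lower values mean less growth of the strain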
Settings: S. cerevisiae deletion strains, growth OD

**Q.** With `COc1ccc(-c2cc(=O)c3ccccc3o2)cc1` as the compound, how does the normalized growth (locus YAL013W, strain DEP1, stronger effect = lower value) read?
**A.** Its normalized growth is 0.682 (active).

**Q.** What about the normalized growth (locus YAL021C, strain ccr4, stronger effect = lower value) of the same compound?
**A.** The normalized growth was 0.888 (active).

**Q.** And the normalized growth (locus YAL026C, strain drs2, stronger effect = lower value)?
**A.** Its normalized growth is 0.828 (active).

**Q.** What about the normalized growth (locus YAL030W, strain snc1, stronger effect = lower value) of the same compound?
**A.** Its normalized growth is 0.905 (active).

**Q.** What about the normalized growth (locus YBL061C, strain skt5, stronger effect = lower value) of the same compound?
**A.** The normalized growth was 0.869 (active).

**Q.** What about the normalized growth (locus YBR009C, strain hhf1, stronger effect = lower value) of the same compound?
**A.** The normalized growth was 0.725 (active).

**Q.** What about the normalized growth (locus YBR021W, strain FUR4, stronger effect = lower value) of the same compound?
**A.** Its normalized growth is 0.949 (inactive).

**Q.** And the normalized growth (locus YBR023C, strain chs3, stronger effect = lower value)?
**A.** Its normalized growth is 0.811 (active).

**Q.** And the normalized growth (locus YBR171W, strain sec66, stronger effect = lower value)?
**A.** The normalized growth was 0.869 (active).

**Q.** What about the normalized growth (locus YBR229C, strain ROT2, stronger effect = lower value) of the same compound?
**A.** The normalized growth was 0.932 (inactive).

**Q.** And the normalized growth (locus YBR231C, strain swc5, stronger effect = lower value)?
**A.** Its normalized growth is 0.857 (active).

**Q.** And the normalized growth (locus YBR279W, strain paf1, stronger effect = lower value)?
**A.** Its normalized growth is 0.881 (active).

**Q.** What about the normalized growth (locus YCL011C, strain gbp2, stronger effect = lower value) of the same compound?
**A.** Its normalized growth is 0.809 (active).

**Q.** And the normalized growth (locus YCL016C, strain dcc1, stronger effect = lower value)?
**A.** The normalized growth was 0.781 (active).

**Q.** What about the normalized growth (locus YCL029C, strain bik1, stronger effect = lower value) of the same compound?
**A.** The normalized growth was 0.753 (active).

**Q.** And the normalized growth (locus YCL061C, strain MRC1, stronger effect = lower value)?
**A.** The normalized growth was 0.833 (active).

**Q.** And the normalized growth (locus YCL069W, strain vba3, stronger effect = lower value)?
**A.** The normalized growth was 0.863 (active).

**Q.** And the normalized growth (locus YCR088W, strain abp1, stronger effect = lower value)?
**A.** Its normalized growth is 0.926 (inactive).

**Q.** What about the normalized growth (locus YDL005C, strain med2, stronger effect = lower value) of the same compound?
**A.** Its normalized growth is 0.919 (inactive).

**Q.** And the normalized growth (locus YDL035C, strain GPR1, stronger effect = lower value)?
**A.** Its normalized growth is 0.656 (active).

**Q.** And the normalized growth (locus YDL040C, strain nat1, stronger effect = lower value)?
**A.** The normalized growth was 0.923 (active).

**Q.** What about the normalized growth (locus YDL074C, strain BRE1, stronger effect = lower value) of the same compound?
**A.** The normalized growth was 0.452 (active).

**Q.** What about the normalized growth (locus YDL101C, strain DUN1, stronger effect = lower value) of the same compound?
**A.** Its normalized growth is 0.655 (active).

**Q.** And the normalized growth (locus YDL185W, strain tfp1, stronger effect = lower value)?
**A.** Its normalized growth is 0.907 (inactive).

**Q.** What about the normalized growth (locus YDL192W, strain arf1, stronger effect = lower value) of the same compound?
**A.** Its normalized growth is 0.685 (active).

**Q.** And the normalized growth (locus YDR001C, strain nth1, stronger effect = lower value)?
**A.** Its normalized growth is 0.923 (inactive).

**Q.** And the normalized growth (locus YDR069C, strain doa4, stronger effect = lower value)?
**A.** Its normalized growth is 0.926 (inactive).

**Q.** And the normalized growth (locus YDR101C, strain arx1, stronger effect = lower value)?
**A.** Its normalized growth is 0.884 (active).

**Q.** What about the normalized growth (locus YDR137W, strain rgp1, stronger effect = lower value) of the same compound?
**A.** Its normalized growth is 0.53 (active).

**Q.** What about the normalized growth (locus YDR159W, strain sac3, stronger effect = lower value) of the same compound?
**A.** The normalized growth was 0.998 (inactive).

**Q.** And the normalized growth (locus YDR162C, strain NBP2, stronger effect = lower value)?
**A.** The normalized growth was 0.274 (active).

**Q.** And the normalized growth (locus YDR195W, strain ref2)?
**A.** The normalized growth was 1.3 [resistant] (active).

**Q.** And the normalized growth (locus YDR297W, strain sur2, stronger effect = lower value)?
**A.** Its normalized growth is 0.899 (active).

**Q.** And the normalized growth (locus YDR318W, strain mcm21, stronger effect = lower value)?
**A.** The normalized growth was 0.792 (active).

**Q.** And the normalized growth (locus YDR334W, strain swr1, stronger effect = lower value)?
**A.** Its normalized growth is 0.943 (inactive).

**Q.** What about the normalized growth (locus YDR335W, strain msn5, stronger effect = lower value) of the same compound?
**A.** The normalized growth was 0.902 (active).

**Q.** What about the normalized growth (locus YDR388W, stronger effect = lower value) of the same compound?
**A.** The normalized growth was 0.807 (active).

**Q.** What about the normalized growth (locus YDR392W, strain spt3, stronger effect = lower value) of the same compound?
**A.** The normalized growth was 0.406 (active).

**Q.** And the normalized growth (locus YDR502C, strain sam2, stronger effect = lower value)?
**A.** Its normalized growth is 0.757 (active).

**Q.** And the normalized growth (locus YEL003W, strain gim4, stronger effect = lower value)?
**A.** The normalized growth was 0.79 (active).

**Q.** What about the normalized growth (locus YEL037C, strain rad23, stronger effect = lower value) of the same compound?
**A.** Its normalized growth is 0.904 (active).

**Q.** And the normalized growth (locus YEL061C, strain CIN8 (second series), stronger effect = lower value)?
**A.** The normalized growth was 0.904 (active).

**Q.** What about the normalized growth (locus YEL061C, strain CIN8, stronger effect = lower value) of the same compound?
**A.** The normalized growth was 0.672 (active).

**Q.** What about the normalized growth (locus YER015W, strain faa2, stronger effect = lower value) of the same compound?
**A.** Its normalized growth is 0.904 (active).

**Q.** What about the normalized growth (locus YER016W, strain bim1, stronger effect = lower value) of the same compound?
**A.** The normalized growth was 0.918 (active).

**Q.** What about the normalized growth (locus YER110C, stronger effect = lower value) of the same compound?
**A.** The normalized growth was 0.927 (inactive).

**Q.** And the normalized growth (locus YER111C, strain swi4, stronger effect = lower value)?
**A.** The normalized growth was 0.881 (active).

**Q.** And the normalized growth (locus YER155C, strain BEM2 (second series), stronger effect = lower value)?
**A.** Its normalized growth is 0.283 (active).

**Q.** What about the normalized growth (locus YER155C, strain BEM2, stronger effect = lower value) of the same compound?
**A.** Its normalized growth is 0.734 (active).

**Q.** What about the normalized growth (locus YER167W, strain BCK2, stronger effect = lower value) of the same compound?
**A.** Its normalized growth is 0.739 (active).

**Q.** And the normalized growth (locus YFR010W, strain ubp6, stronger effect = lower value)?
**A.** The normalized growth was 0.911 (inactive).

**Q.** What about the normalized growth (locus YGL078C, strain dbp3, stronger effect = lower value) of the same compound?
**A.** Its normalized growth is 0.933 (inactive).

**Q.** And the normalized growth (locus YGL086W, strain mad1, stronger effect = lower value)?
**A.** Its normalized growth is 0.762 (active).

**Q.** What about the normalized growth (locus YGL167C, strain pmr1, stronger effect = lower value) of the same compound?
**A.** The normalized growth was 0.894 (active).

**Q.** What about the normalized growth (locus YGL173C, strain kem1, stronger effect = lower value) of the same compound?
**A.** Its normalized growth is 0.798 (active).

**Q.** And the normalized growth (locus YGL227W, strain vid30, stronger effect = lower value)?
**A.** Its normalized growth is 0.92 (inactive).

**Q.** And the normalized growth (locus YGL240W, strain doc1, stronger effect = lower value)?
**A.** The normalized growth was 0.756 (active).

**Q.** And the normalized growth (locus YGL248W, strain PDE1, stronger effect = lower value)?
**A.** The normalized growth was 0.636 (active).

**Q.** What about the normalized growth (locus YGL253W, strain hxk2, stronger effect = lower value) of the same compound?
**A.** Its normalized growth is 0.681 (active).

**Q.** And the normalized growth (locus YGR135W, strain pre9, stronger effect = lower value)?
**A.** Its normalized growth is 0.747 (active).

**Q.** What about the normalized growth (locus YGR252W, strain gcn5, stronger effect = lower value) of the same compound?
**A.** Its normalized growth is 0.824 (inactive).

**Q.** What about the normalized growth (locus YHR013C, strain ard1, stronger effect = lower value) of the same compound?
**A.** The normalized growth was 0.771 (active).

**Q.** What about the normalized growth (locus YHR027C, strain rpn1, stronger effect = lower value) of the same compound?
**A.** The normalized growth was 0.916 (active).

**Q.** What about the normalized growth (locus YHR030C, strain SLT2, stronger effect = lower value) of the same compound?
**A.** The normalized growth was 0.398 (active) and 0.992 (inactive).

**Q.** What about the normalized growth (locus YHR079C, strain IRE1 (second series), stronger effect = lower value) of the same compound?
**A.** The normalized growth was 0.887 (active).

**Q.** And the normalized growth (locus YHR079C, strain IRE1, stronger effect = lower value)?
**A.** Its normalized growth is 1 (inactive).

**Q.** What about the normalized growth (locus YHR094C, strain hxt1, stronger effect = lower value) of the same compound?
**A.** Its normalized growth is 0.939 (inactive).

**Q.** What about the normalized growth (locus YHR129C, strain ARP1, stronger effect = lower value) of the same compound?
**A.** The normalized growth was 0.661 (active).

**Q.** And the normalized growth (locus YHR142W, strain chs7, stronger effect = lower value)?
**A.** The normalized growth was 0.584 (active).

**Q.** And the normalized growth (locus YHR200W, strain rpn10, stronger effect = lower value)?
**A.** Its normalized growth is 0.868 (active).

**Q.** And the normalized growth (locus YIL066C, strain RNR3, stronger effect = lower value)?
**A.** The normalized growth was 0.55 (active).

**Q.** And the normalized growth (locus YIL073C, strain SPO22, stronger effect = lower value)?
**A.** Its normalized growth is 0.66 (active).

**Q.** What about the normalized growth (locus YIL125W, strain kgd1, stronger effect = lower value) of the same compound?
**A.** Its normalized growth is 0.949 (inactive).

**Q.** What about the normalized growth (locus YIR030C, strain dcg1, stronger effect = lower value) of the same compound?
**A.** Its normalized growth is 0.804 (active).

**Q.** What about the normalized growth (locus YJL092W, strain hpr5, stronger effect = lower value) of the same compound?
**A.** Its normalized growth is 0.884 (active).

**Q.** What about the normalized growth (locus YJL095W, strain BCK1 (second series), stronger effect = lower value) of the same compound?
**A.** The normalized growth was 0.707 (active).

**Q.** And the normalized growth (locus YJL095W, strain BCK1, stronger effect = lower value)?
**A.** The normalized growth was 0.277 (active) and 0.975 (inactive).

**Q.** And the normalized growth (locus YJL115W, strain asf1, stronger effect = lower value)?
**A.** Its normalized growth is 0.915 (inactive).

**Q.** What about the normalized growth (locus YJL129C, strain trk1, stronger effect = lower value) of the same compound?
**A.** Its normalized growth is 0.916 (inactive).

**Q.** What about the normalized growth (locus YJL134W, strain LCB3, stronger effect = lower value) of the same compound?
**A.** The normalized growth was 0.928 (inactive).

**Q.** What about the normalized growth (locus YJL154C, strain vps35, stronger effect = lower value) of the same compound?
**A.** Its normalized growth is 0.938 (inactive).

**Q.** What about the normalized growth (locus YJL164C, strain tpk1, stronger effect = lower value) of the same compound?
**A.** Its normalized growth is 0.754 (active).

**Q.** And the normalized growth (locus YJL166W, strain qcr8, stronger effect = lower value)?
**A.** Its normalized growth is 0.771 (active).

**Q.** What about the normalized growth (locus YJL168C, strain set2, stronger effect = lower value) of the same compound?
**A.** The normalized growth was 0.922 (active).

**Q.** And the normalized growth (locus YJL187C, strain SWE1 (second series), stronger effect = lower value)?
**A.** The normalized growth was 0.668 (active).

**Q.** What about the normalized growth (locus YJL187C, strain SWE1, stronger effect = lower value) of the same compound?
**A.** Its normalized growth is 0.9 (active).

**Q.** What about the normalized growth (locus YJR043C, strain POL32, stronger effect = lower value) of the same compound?
**A.** The normalized growth was 0.724 (active).
